Measurements published in PubChem BioAssay (NCI).
This is part of a sample that, as a whole, favours compounds with a hit. Of some 83,000 tested, about 20% had one in any assay.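 Treatment: one concentration, 48 hours, 96-well format. Scoring: percent growth, with anything below 10 considered active.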 Unmarked numbers belong to inactive results. Active and inactive are the calls of the source.

Legend:
Assay in all cases: NCI-60 one-dose screen, 48 h (100 = growth as untreated, 0 = no growth, -100 = all killed)
Conditions in all cases: 10 µM unless noted
HCT-15 colon = system: HCT-15 colon
HT29 colon = system: HT29 colon
SNB-75 CNS = system: SNB-75 CNS
SNB-19 CNS = system: SNB-19 CNS
U251 CNS = system: U251 CNS
PC-3 prostate = system: PC-3 prostate
SK-MEL-5 melanoma = system: SK-MEL-5 melanoma
UACC-62 melanoma = system: UACC-62 melanoma
LOX IMVI melanoma = system: LOX IMVI melanoma
SK-MEL-28 melanoma = system: SK-MEL-28 melanoma

SMILES | growth (HCT-15 colon) | growth (HT29 colon) | growth (SNB-75 CNS) | growth (SNB-19 CNS) | growth (U251 CNS) | growth (PC-3 prostate) | growth (SK-MEL-5 melanoma) | growth (UACC-62 melanoma) | growth (LOX IMVI melanoma) | growth (SK-MEL-28 melanoma)
O=C(/C=C/c1ccccc1)C(Br)C(Br)c1ccccc1 (stereo not given) | -32.7% (active) | -53.5% (active) | 80.1% | 73.5% | 42.9% | 4.21% (active) | 38.9% | 5.9% (active) | -68.6% (active) | 11.1%
Cc1ccc2nc(CN(CCN(Cc3nc4ccc(C)cc4[nH]3)Cc3nc4ccc(C)cc4[nH]3)Cc3nc4ccc(C)cc4[nH]3)[nH]c2c1 | -94.3% (active) | -98.2% (active) | -100% (active) | -100% (active) | -94.1% (active) | -83.4% (active) | -100% (active) | -85.3% (active) | -90.8% (active) | -94.8% (active)
COc1ccc2cc(-c3nc(C)c(C(C)=O)c(-c4ccc(C)cc4)n3)ccc2c1 | 88.2% | 82.4% | 98.5% | 92.8% | 94.5% | 85.9% | 75.4% | 71.7% | 101% | 101%
COc1ccc(/C(=C\c2cc(OC)c(OC)c(OC)c2)C(=O)N2CCNCC2)cc1 | 104% | 95.6% | 83% | 99.7% | 94.6% | 90.7% | 93.4% | 90% | 87.5% | 112%
CC1=NN(c2cccc(S(N)(=O)=O)c2)C(=O)C1 | 111% | 104% | 82.7% | 90.4% | 101% | 80.1% | 92.8% | 89.7% | 96.3% | 111%
COc1cc(/C=C2\C(=O)Nc3ccc(N(C)C)cc32)cc(OC)c1OC | 17% | 9.36% (active) | -17.1% (active) | 36.2% | 11.4% | 35% | 21.5% | -0.443% (active) | 32.8% | 43.4%
COCCOCCOCc1n(Cc2ccc3ccccc3n2)c2ccccc2[n+]1Cc1ccc2ccccc2c1 | 78.3% | -4.5% (active) | -5.72% (active) | 11.6% | 12.4% | 5.71% (active) | -94.1% (active) | -38.5% (active) | -76% (active) | 8.66% (active)
CNC(=O)c1cc(Oc2ccc(NC(=O)c3[nH]c(SC)nc3-c3ccc(F)cc3)cc2)ccn1 | 72.5% | 12.8% | 78.7% | 99.3% | 84.6% | 33.2% | 23.3% | 5.44% (active) | 57.7% | 22.3%
C#CC[C@@H]1C[C@]2(C)[C@H]3CC=C4[C@H]5[C@@H](C)[C@H](C)CC[C@]5(C(=O)NCCCCN)CC[C@@]4(C)[C@]3(C)CC[C@H]2C(C)(C)[C@H]1OC(C)=O | 31.9% | 10.5% | 81.1% | 73.9% | 40.7% | 47.5% | 94.9% | 106% | 18.6% | 100%
Cc1nc2c(-c3cnc(N)nc3)nc(N3CCOCC3)nc2n1C(C)C | 10.7% | 3.37% (active) | -38.8% (active) | 10.6% | 4.62% (active) | 14.4% | -21.2% (active) | -39.9% (active) | -1.69% (active) | -10.1% (active)
Cc1cc(C)c2c(n1)sc1c(Nc3ccc(O)cc3)ncnc12 | 51.7% | 40% | 50.4% | 31% | 26.6% | 47.2% | 25.6% | 16.1% | 13.1% | 77.7%
COc1cc(C2CC(c3ccc(Cl)cc3)=NN2C=O)ccc1OS(=O)(=O)c1ccc(C)cc1 (stereo not given) | 89.7% | 99.3% | 91.5% | 86.7% | 91% | 94.4% | 86.3% | 78.6% | 97.2% | 103%
C#CC[C@@H]1C[C@]2(C)[C@H]3CC[C@@H]4[C@H]5C(C(=C)C)CC[C@]5(C(=O)NCCCN5CCN(CCCN)CC5)CC[C@@]4(C)[C@]3(C)CC[C@H]2C(C)(C)[C@H]1OC(C)=O (stereo not given in full) | -50.4% (active) | -68.7% (active) | -95.7% (active) | -8.5% (active) | -68.2% (active) | 8.53% (active) | 83.3% | -85.6% (active) | -85.3% (active) | -59.5% (active)
CNC(=O)c1cc(Oc2ccc(NC(=O)c3nc(S(C)(=O)=O)sc3-c3ccc(F)cc3)cc2)ccn1 | 86.4% | 4.79% (active) | 113% | 84.4% | 86.6% | 71.1% | 90.3% | 93.3% | 45.7% | 57.9%
CCOC(C)(c1ccc(Cl)cc1)C1CCNCC1 (stereo not given) | 94.8% | 85.2% | 82.2% | 101% | 92.4% | 82.6% | 102% | 101% | 65.2% | 109%
CC(=O)O[C@H]1[C@H](CC#CC#CC[C@@H]2C[C@]3(C)[C@H]4CC=C5[C@H]6[C@@H](C)[C@H](C)CC[C@]6(C(=O)NCCCCCCCCN)CC[C@@]5(C)[C@]4(C)CC[C@H]3C(C)(C)[C@H]2OC(C)=O)C[C@]2(C)[C@H]3CC=C4[C@H]5[C@@H](C)[C@H](C)CC[C@]5(C(=O)NCCCCCCCCN)CC[C@@]4(C)[C@]3(C)CC[C@H]2C1(C)C | 108% | 98.2% | 94.7% | 107% | 98.2% | 92.8% | 105% | 112% | 96.9% | 124%
O=C(CI)NCCNc1cccc2c(S(=O)(=O)O)cccc12 | 98.6% | 110% | 96.9% | 89.7% | 105% | 102% | 99.6% | 89.5% | 103% | 106%
COc1ccc(OC)c(Nc2nc(-c3c(C)nc4sccn34)cs2)c1 | 73.6% | 73.6% | 78.4% | 96.9% | 89.5% | 37.6% | 18.8% | 79.6% | 83.4% | 101%
COc1ccc(C2=Nn3c(nnc3-c3ccc(Cl)cc3N)SC2)cc1 | 96.1% | 110% | 85.4% | 101% | 92.5% | 95.1% | 97.8% | 86.6% | 89.7% | 97.8%
CCN(CC)CCCCCCCNc1cc(OC)cc2c(C)ccnc12 | 76.8% | 52.5% | 82.9% | 96.3% | 86% | 51.4% | 85.3% | 91.3% | 56.6% | 105%
N=c1n(Cc2ccccc2)c(N)cc(=O)n1Cc1ccccc1 | 45.8% | 26.8% | 36.6% | 52.8% | 25.4% | 37.5% | 2.83% (active) | 33.8% | 14.2% | 60.8%
CCOC(=O)C(Nc1ccccc1)C(=O)OCC | 98.9% | 106% | 85% | 105% | 109% | 88.1% | 102% | 104% | 93.5% | 111%
Cc1ccc(NC(=O)c2nc(S(C)(=O)=O)oc2-c2ccc(F)cc2)cc1Nc1ccc2ncn(C)c(=O)c2c1 | 3.34% (active) | 15.8% | 105% | 126% | 69.7% | 88.6% | 78.9% | 85.8% | -71.5% (active) | 82.1%
Cc1cc2nc3c(=O)[nH]c(=O)nc-3n(CC=O)c2cc1C | 106% | 102% | 89.3% | 99.8% | 103% | 122% | 98.6% | 92.2% | 101% | 117%
CC1(C)C(N(O)C(=O)Nc2ccc(Cl)cc2)N(c2ccc(Cl)cc2)C(=O)N1CC(=O)N/N=C/C=C/c1ccc([N+](=O)[O-])o1 (stereo not given) | 37.5% | -43% (active) | 9.93% (active) | 48.5% | -14.4% (active) | 8.77% (active) | -96.5% (active) | -40.5% (active) | 0.58% (active) | -55.5% (active)
Cc1cc(O)ccc1C1=NN(c2ccc(S(N)(=O)=O)cc2)C(=O)CC1 | 35.2% | 11.2% | 63% | 82.3% | 53% | 50.7% | 25.2% | 27.2% | 63% | 58%
